An excerpt weighted towards active compounds, which were near 5.4% of everything screened.
aDG glyco act – alpha-DG glycosylation activation | Pro5-aDG cells, alpha-DG glycosylation AlphaScreen (IIH6); 0% Pro5, 100% B10-LARGE cell signal | activation, % at 10 µM | hit rate 0.22% among 360,000 | AID 624168;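 active = activation of at least 8% versus controls, or a plate z-score of at least 8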;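 also: Pro5 are CHO cells carrying HIG-tagged alpha-DG that lacks glycosylation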
A3A deaminase – inhibitors of human APOBEC3A DNA deaminase; P31941; recombinant A3A, FAM/TAMRA ssDNA deamination fluorescence; inhibition, % at 20 µM; hit rate 0.41% among 330,000;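 active = at least 40% inhibition at 20 µM here, with at most 30% in a related deaminase screen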;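 also: plate controls were A3A with DMSO for no effect and wells lacking A3A enzyme for full effect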
A3G deaminase – APOBEC3G (human) deaminase inhibition; AID 493012; Q9HC16; hit rate 0.28% among 330,000; inhibition, % at 20 µM; recombinant A3G, ssDNA deamination FAM/TAMRA fluorescence;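 active = inhibition of at least 40% at 20 µM, with no more than 30% in the related APOBEC3A deaminase screen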;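 also: plate controls were DMSO wells with A3G for no effect and wells lacking A3G enzyme for full effect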
Target sequence (Q9HC16 whole entry, looked up): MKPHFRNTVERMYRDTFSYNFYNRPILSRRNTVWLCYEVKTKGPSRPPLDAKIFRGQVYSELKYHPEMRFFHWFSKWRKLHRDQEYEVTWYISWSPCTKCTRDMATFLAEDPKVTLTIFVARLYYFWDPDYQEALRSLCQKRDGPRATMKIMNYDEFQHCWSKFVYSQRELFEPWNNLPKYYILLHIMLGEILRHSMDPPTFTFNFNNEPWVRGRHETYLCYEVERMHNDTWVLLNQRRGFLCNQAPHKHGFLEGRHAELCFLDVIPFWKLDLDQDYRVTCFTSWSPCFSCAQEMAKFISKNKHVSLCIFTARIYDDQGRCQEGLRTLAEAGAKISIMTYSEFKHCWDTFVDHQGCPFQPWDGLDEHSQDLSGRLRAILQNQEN
rCAG RNA binder – r(CAG) repeat RNA binding | inhibition, % at 3 µM | AID 651821 | hit rate 1.3% among 370,000 | TO-PRO-1 dye displacement fluorescence;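 active = inhibition above the plate cutoff, the mean of all test compounds on that plate plus 3 SD, cut at about 35% in these data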;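 also: 0% = DMSO alone and 100% = 100 µM mitoxantrone as full dye displacement; higher means more dye released from RNA so lower well fluorescence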
PHOSPHO1 inh – inhibitors of human PHOSPHO1 phosphatase. inhibition, % at 13.3 µM. recombinant PHOSPHO1, absorbance phosphatase assay. AID 1565. Q8TCT1. hit rate 1.1% among 290,000; in the data active = inhibition above about 60%
Target sequence (Q8TCT1 whole entry, looked up): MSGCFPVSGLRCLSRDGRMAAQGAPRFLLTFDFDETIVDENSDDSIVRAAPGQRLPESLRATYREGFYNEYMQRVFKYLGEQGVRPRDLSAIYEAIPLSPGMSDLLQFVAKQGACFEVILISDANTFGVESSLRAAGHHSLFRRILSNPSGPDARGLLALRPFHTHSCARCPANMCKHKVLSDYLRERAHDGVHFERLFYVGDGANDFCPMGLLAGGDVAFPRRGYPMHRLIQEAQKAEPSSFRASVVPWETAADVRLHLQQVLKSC
ALR inh – blocks human ALR sulfhydryl oxidase activity; hit rate 3.8% among 290,000; P55789; purified ALR, DTT oxidation, H2O2 HRP-luminol luminescence; AID 485317; inhibition, % (test concentration not listed);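 active = mean replicate inhibition above about 79%, with every replicate also reaching it, limit read from the data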
rCAG binder conf – r(CAG) RNA repeat binding, confirmation; hit rate 70% among 4,300; AID 652065; inhibition, % at 3 µM; shares compounds with rCAG RNA binder; TO-PRO-1 dye displacement fluorescence;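 active = inhibition above a per-plate cutoff, the mean inhibition of sample wells plus 3 SD, cut at about 35% in these data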;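 also: loss of TO-PRO-1 fluorescence as compound displaces dye from 1x1 AA loop RNA; 0% = DMSO only wells and 100% = 100 µM mitoxantrone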
DNA CAG counter – counter-screen for rCAG RNA binders: DNA CAG dye complex inhibitors; shares compounds with rCAG RNA binder; d(CAG) DNA oligo TO-PRO-1 dye displacement, fluorescence; inhibition, % at 3 µM; hit rate 94% among 4,300; AID 652068;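 active = inhibition above its plate's cutoff, the mean test-well inhibition plus 3 SD, cut at about 4.8% in these data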;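 also: 0% = DNA dye mix with DMSO and 100% = 100 µM mitoxantrone; hits displace the dye from DNA and so lower well fluorescence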
DNA CAG DR – disrupts DNA CAG TO-PRO-1 complex in dose response; hit rate 20% among 250; DNA CAG/GTC duplex TO-PRO-1 dye displacement fluorescence; IC50, µM; shares compounds with rCAG RNA binder; in the data active = IC50 below about 10 µM
The depositor's hits bear a star; i = inactive; ? = inconclusive; . = not tested or not shown.

SMILES	aDG glyco act	A3A deaminase	A3G deaminase	rCAG RNA binder	PHOSPHO1 inh	ALR inh	rCAG binder conf	DNA CAG counter	others
O=S1(=O)CCSC[C@@H](CN2CCCC2)N1	.	.	.	2	.	.	.	.
Cc1c(Br)cc(-c2nnco2)cc1Br	0	3	-6	40*	-45	-5	4	1
CCCCOCCCNS(=O)(=O)c1ccccc1	0	-2	-3	-7	-9	6	.	.
O=C(COc1ccc(F)cc1Cl)Nc1ccc(S(=O)(=O)Nc2nccs2)cc1	0	-4	-8	43*	.	0	40*	13*
S=c1[nH]nc(-c2ccc3ccccc3n2)n1-c1ccc(Cl)cc1	0	-3	-2	5	1	4	.	.
CC1(C(=O)NS(=O)(=O)c2ccc(Cl)s2)CCN1C(=O)c1ccccc1CCc1ccccc1 (configuration not stated)	0	.	.	71*	.	.	72*	31*	DNA CAG DR=3*
CCCCCCSc1nc(O)c(C2OC(=O)c3c2ccc(OC)c3OC)c(=O)n1CC (configuration not stated)	0	-3	-7	39*	0	98*	36*	8.3*
CN(C)c1ccc2cc(S(=O)(=O)O)cc(O)c2c1	0	.	.	59*	.	.	33	10*
CCOC(=O)N1CCN(C(C(=O)NC2CCCC2)c2cccc(OC)c2OC)CC1 (configuration not stated)	0	.	.	-3	.	.	.	.
COc1ccc(NS(=O)(=O)c2ccc(NS(=O)(=O)c3ccc(SC)cc3)cc2)c(OC)c1	0	-6	-6	38*	6	0	43*	13*
CCN(c1ccccc1)S(=O)(=O)c1cc(NC(=O)CSc2n[nH]c(=O)[nH]c2=O)ccc1Cl	0	1	-3	48*	24	4	32	15*
CCOC(=O)c1c(NC(=O)/C=C/C(=O)O)sc(C)c1-c1ccc(C)c(C)c1	0	5	-3	53*	35	98*	53*	17*
O=C(Nc1c(C(=O)Nc2cccc3ccccc23)cnn1-c1ccccc1)c1ccco1	0	-1	-3	64*	-5	6	49*	16*
COc1ccc(CCNC(=O)c2cc3ccccn3n2)cc1	.	.	.	-1	.	.	.	.
COc1ccc(CN2C[C@@H](CO)O[C@@H](n3cnc4c(N5CCN(c6ccccc6)CC5)ncnc43)C2)cc1	0	.	.	5	.	.	.	.
Cc1ccc(C(=O)O)cc1NC(=S)NC(=O)C(c1ccccc1)c1ccccc1	0	-2	-3	58*	45	?	38*	10*
CC(C)=CCCC1(C)C=Cc2c(c(C)cc3c2[nH]c2cc(O)ccc23)O1 (configuration not stated)	0	0	11	51*	27	-45	30	15*
c1ccc(Cn2ccc3ccc(-c4ccc5ccn(Cc6cccc(Oc7ccccc7)c6)c5c4)cc32)cc1	.	.	.	27	.	.	.	.
CCCCNC(=O)c1onc(CSc2cc(C)cc(C)c2)c1C(=O)O	0	-2	-3	35*	37	-2	26	4.4*
Cc1[nH]c2ccccc2c1CC(=O)Nc1ccc(Nc2cccnc2)c(Br)c1	.	.	.	12	.	.	.	.
COc1ccc(-n2c(SCC(=O)Nc3ccc(Oc4ccccc4)cc3)nnc2-c2cccnc2)cc1	.	.	.	10	.	.	.	.
Cc1cccc(-c2nc(CS(=O)CC(=O)NCCCSC3CCCCC3)c(C)o2)c1 (configuration not stated)	0	-5	-9	-9	18	64	.	.
COC(=O)[C@@]12CCCCC=C1N(CCc1ccc(Cl)cc1)C(=O)[C@H]2CC(=O)NCc1cccc2ccccc12	.	.	.	14	.	.	.	.
O=S(=O)(c1ccc(Br)s1)N1CCC(c2nc3ccccc3o2)CC1	.	.	.	6	.	.	.	.
COC(=O)C1CCN(C(=O)CN2CCC(C(=O)c3ccc(C)cc3)CC2)CC1	.	.	.	2	.	.	.	.
SMILES	aDG glyco act	A3A deaminase	A3G deaminase	rCAG RNA binder	PHOSPHO1 inh	ALR inh	rCAG binder conf	DNA CAG counter	others
COC(=O)C[C@H]1CC[C@@H]2[C@@H](COc3ccc(NC(=O)c4ccccc4)cc3C(=O)N2C)O1	.	.	.	0	.	.	.	.
Cc1ccc(SCc2cn3ccccc3n2)cc1	0	2	-8	0	16	7	.	.
CCCCCCC12Cc3cc(OC)c(OC)cc3C(O1)c1c(cc(C)oc1=O)O2 (configuration not stated)	.	.	.	13	.	.	.	.
O=C(O)c1[nH]c2ccccc2c1C(c1ccccc1)c1c(C(=O)O)[nH]c2ccccc12	0	-1	-5	70*	.	.	47*	15*
CCOc1cc(/C=C2/C(=N)N3C=CSC3=NC2=O)ccc1OCCCOc1ccccc1C	0	1	9	2	-12	-7	.	.
CC(=O)Nc1nc(-c2ccc(Br)s2)cs1	0	5	1	3	20	-7	.	.
Cc1ccc(-n2c(SCC(=O)c3ccc(-c4ccccc4)cc3)nnc2-c2ccc(C(C)(C)C)cc2)cc1	.	.	.	10	.	.	.	.
Cc1ccc(N=C2S/C(=C/c3cccc(OCC(=O)O)c3)C(=O)N2C)cc1C	0	-2	-1	58*	14	20	64*	23*
CCCCCCCCN1C(=O)[C@@H](CC(=O)NCCCCc2ccccc2)C[C@@]2(C(=O)OC)C1=C[C@H](C1CCCC1)O[C@@H]2C	.	.	.	1	.	.	.	.
Cc1ccc(Sc2ccc(/C=C3/C(=O)NN(c4ccccc4)C3=O)o2)cc1	0	4	-2	35*	6	.	81*	46*
COCCNC(=O)C1(C)CCN(C(=O)COc2ccc(Cl)cc2Cl)C1 (configuration not stated)	0	.	.	-3	.	.	.	.
C[C@H]1C2CC(OC(=O)NCCCc3ccccc3)C(C2)[C@H]2CCCCN21 (some centres not stated)	.	.	.	1	.	.	.	.
O=C1NN(c2ccccc2)C(=O)/C1=C\c1cccc(OC(=O)c2cccs2)c1	0	7	4	37*	10	89*	68*	28*
N#CC1=C(N)n2c(s/c(=C\c3ccco3)c2=O)=C(C#N)C1c1ccco1 (configuration not stated)	0	91	72	54*	13	46	38*	18*	DNA CAG DR=i
COc1cc(/C=C2\SC(=O)N(c3ccccc3Cl)C2=O)cc([N+](=O)[O-])c1O	1	.	.	55*	25	.	58*	18*
CC(C)(C)c1ccc(Oc2ccc(NC(=O)C3CC=CCC3C(=O)O)cc2)cc1 (configuration not stated)	0	0	-3	35*	10	63	45*	12*

Screening results as filed in PubChem BioAssay.
